Screening results: PubChem BioAssay, National Center for Advancing Translational Sciences (NCATS)
HT1080 IDH1KD tx: kills HT-1080 cells with IDH1 knockdown | HT-1080 IDH1 knockdown viability, ATP luminescence, 48 h | Potency, µM (top dose mostly 46.1 µM), inactives show at the highest dose activity, negative = toxicity, actives largely listed as cytotoxic | 360,000 compounds, 2% hits | AID 686971;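 note: potency is the fitted concentration of half-maximal effect; 0% = DMSO wells and -100% = cell-free medium wells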
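Assay cells: HT-1080 with IDH1 knockdown, 750 per well, RPMI/5% FBS. Exposure: 48 h at 37 °C following 2 h pre-incubation. Read: CellTiter-Glo luminescence; fitted concentration-response, curve class assigned.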
DT40 TDP1 no CPT: qHTS for Inhibitors of human tyrosyl-DNA phosphodiesterase 1 (TDP1): qHTS in cells in absence of CPT; 420,000 compounds, 15% hits; Potency, µM (titrated, usually from 46.2 µM), without a hit: at the top dose activity change, negative = growth inhibition, hits mostly inhibitors; DT40 Tdp1-/- hTDP1 cells, no CPT, ATP luminescence, 48 h; note: potency is the fitted concentration of half-maximal effect; nearly all actives have a fitted effect of over 55% in size
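Chicken DT40 Tdp1-/- cells stably complemented with human TDP1 were seeded at 400 cells/well with DMSO in place of 20 nM camptothecin. After compound pinning, cells grew at least 48 hr at 37 °C; viability read by CellTiter-Glo luminescence.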
IL-1B inflam inh: inflammasome signaling inhibition, IL-1 beta readout. THP-1 LPS/ATP IL-1B secretion, AlphaLISA, 16 h; hits give low values. activity change, % at 57.5 µM. 360,000 compounds, 4.7% hits. AID 743279; in the data active = activity change below about -50%; inconclusive = mostly about -30% to -49%
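Secreted IL-1B measured by AlphaLISA bead assay after 16 h compound exposure of THP-1 cells; compounds (final up to 57.5 uM) added 1 h before LPS (250 ng/mL) and ATP (1.25 mM) stimulation; lower signal means less secretion.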
HT1080NT lethal: kills 2HG-producing HT-1080-NT fibrosarcoma cells. HT-1080-NT fibrosarcoma viability, CellTiter-Glo ATP luminescence, 48 h. Potency, µM (top dose mostly 46.1 µM), inactives show top-dose activity, negative = less viability, hits mostly cytotoxic. 360,000 compounds, 1.6% hits;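 note: NT is the 2HG producing partner of a matched IDH1 knockdown line; potency is the fitted concentration of half-maximal effect; 0% = DMSO-treated cells and -100% = media-only wells without cells; nearly all actives have a fitted effect of over 55% in size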
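A 48-hour cytotoxicity screen used HT-1080-NT cells plated 2 hours before compound delivery. ATP-based CellTiter-Glo luminescence measured viability, normalized to DMSO and no-cell controls.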
TDP1 cell CPT: growth inhibition of DT40 Tdp1-/-;hTDP1 cells with camptothecin (screen for TDP1 inhibitors). chicken DT40 Tdp1-/-;hTDP1 cells + 20 nM CPT, ATP luminescence, 48 h. Potency, µM (doses to about 46.2 µM), inactives show top-dose activity change, negative = growth inhibition, usual class: inhibitors. AID 686979. 420,000 compounds, 12% hits; note: potency is the fitted concentration of half-maximal effect; nearly all actives have a fitted effect of over 55% in size
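Chicken DT40 Tdp1-/- cells stably complemented with human TDP1 were seeded at 400 cells/well in medium containing 20 nM camptothecin, exposed to pin-transferred compounds, and grown at 37 °C for at least 48 hr. Viability was read as ATP luminescence.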
Numbers without * were called inactive; i = inactive; u = inconclusive; x = no result shown; [ ] = remark or other dose. Most compounds without a hit are left out; they make up all but 19% or so of the library. Unless noted, calls come from the whole dose curve; as a rule, active = well fitted curve in the direction sought with a large enough effect; inconclusive = small, poorly fitted or top-dose-only effect, or another doubt; inactive = no such curve, though single readings can be large; an effect the other way counts as inactive or inconclusive. Unless noted, % is set by controls: 0 for no effect and ±100 for the full control effect.

SMILES	HT1080 IDH1KD tx	DT40 TDP1 no CPT	IL-1B inflam inh	HT1080NT lethal	TDP1 cell CPT
CC(C)C(=O)Nc1cccc(NC(=S)NC(=O)c2ccc(Cl)cc2)c1	u	16µM*	-8	u	u
Cc1cccc(C)c1-n1nnnc1C1(C)CCC(=O)N1CC(F)(F)F (configuration not stated)	1%	u	25	3%	-22%
Cc1ccc(C)c(Nc2nn3c(=O)c4cc5c(cc4nc3s2)OCO5)c1	x	18µM*	x	x	16µM*
OCCNc1nc(Nc2ccc(Br)cc2)nc2ccccc12	u	6.5µM*	-101*	u	5.8µM*
CCN1CCN(c2ccc(NC(=O)CCc3c(C)nc4c(-c5ccccc5)c(C)nn4c3C)cc2)CC1	u	16µM*	-62*	-12%	u
O=C(NCCCO)c1nnc(Cc2c(F)cccc2Cl)o1	-19%	-1%	-20	1%	-19%
O=C(NCc1ccccc1)C(c1ccc(F)cc1)N(Cc1ccco1)C(=O)c1ccccn1 (configuration not stated)	-3%	u	-9	-3%	u
CN(C)c1ccc(-c2nc(NCc3cccnc3)c3ccccc3n2)cc1	x	4.1µM*	x	x	3.7µM*
COc1ccc2c(c1)c1c(c(=O)n(Cc3ccccc3)c(=O)n1CC(=O)Nc1ccccc1OC)n2C	x	-2%	x	x	5%
FC(F)(F)c1cnc(NNC(=S)Nc2ccccc2Cl)c(Cl)c1	u	18µM*	-52*	u	u
S=c1[nH]nc(COc2ccccc2)n1/N=C/c1ccc(Cl)cc1	-17%	-19%	54	-14%	33%
O=C(Nc1cc(-c2ccccc2)[nH]n1)c1ccccc1	u	u	-54*	-28%	-3%
CCCCCCCn1c(=N)n(CC(=O)c2ccco2)c2ccccc21	u	u	-80*	u	21µM*
O=C(Cn1cc(C(=O)C2CC2)c2ccccc21)NCc1ccc2c(c1)OCO2	-11%	u	-29	-21%	u
O=c1c2ccccc2sc2c(CO)ccc(NCCN3CCCCC3)c12	u	0.92µM*	-101*	-28%	0.41µM*
CCCS(=O)(=O)c1c(S(=O)(=O)CCC)c2ccccn2c1C(=O)OC	-14%	16µM*	7	-4%	21µM*
COc1ccc(NC(=O)Nc2nnc([C@@H]3C[C@H](O)[C@@H](CO)O3)s2)cc1	2%	-5%	39	16%	-13%
Cc1ccccc1-c1nnc(C2CCN(S(=O)(=O)c3ccc(Cl)cc3)CC2)o1	x	3.7µM*	x	x	5.8µM*
O=C(CC1C(=O)NCCN1Cc1cccc(F)c1)NC1CCCCCC1 (configuration not stated)	4%	-5%	5	0%	-6%
Cc1c(C(=O)N2CCCCC2)oc2ccc(S(=O)(=O)N3CC(C)CC(C)C3)cc12 (configuration not stated)	u	13µM*	u	u	18µM*
CN(C)C(=O)Cn1cc(S(=O)(=O)Cc2ccccc2)c2ccccc21	1%	20%	0	4%	-4%
Cc1ccc(-c2cc3nc(C)cc(N4CCN(C(=O)c5ccoc5)CC4)n3n2)cc1	2%	18µM*	-20	5%	u
CCCCNS(=O)(=O)c1ccc2nc(SCC(=O)Nc3sccc3C#N)[nH]c2c1	21µM*	u	8	u	23µM*
NC(=O)COC(=O)CSc1ccc2ccccc2c1	7%	-14%	20	14%	-7%
CC(NC(=S)NCc1ccc(F)cc1)C12CC3CC(CC(C3)C1)C2 (configuration not stated)	u	15µM*	-84*	u	u
SMILES	HT1080 IDH1KD tx	DT40 TDP1 no CPT	IL-1B inflam inh	HT1080NT lethal	TDP1 cell CPT
Cc1cccnc1Sc1c([N+](=O)[O-])ncn1C	u	2%	-11	0%	-10%
Cc1c(Cl)cccc1Nc1nc(NCCO)c2ccccc2n1	u	u	-108*	u	u
Cc1ccc(S(=O)(=O)N2C[C@H]3N(C(=O)OC(C)C)N(C(=O)OC(C)C)C[C@H](OC(=O)NCC4CCCCC4)[C@@]3(O)C2)cc1	u	26µM*	-17	21µM*	21µM*
COc1ccc(Cn2ccc3nc(C)c(C(=O)NCc4ccc(OC)cc4OC)cc3c2=O)cc1	x	-29%	x	x	-27%
CCOCCCNC(=O)Nc1cc(C(=O)NCc2ccc(C(C)C)cc2)ccc1N1CCCC1	x	u	x	x	26µM*
CCOc1ccccc1N(C)C(=O)CCS(=O)(=O)c1ccc2c(c1)NC(=O)C(C)S2 (configuration not stated)	-1%	21µM*	6	2%	u
Cn1c(=O)[nH]c(=O)c2c1nc(N1CCCCC1)n2CCCSc1nc2ccccc2s1	-28%	13µM*	u	-12%	13µM*
COc1cc2oc3cc(C#Cc4ccc(N)cc4)ccc3c(=O)c2cc1OC	-14%	16µM*	-61*	-19%	16µM*
COc1ccc(CNc2ccc3cc(S(=O)(=O)N4CCCCC4)ccc3n2)cc1	x	18µM*	x	x	u
COc1ccccc1Nc1nn2c(=O)c3ccc(C(=O)Nc4ccc(F)cc4)cc3nc2s1	x	5.8µM*	x	x	2.6µM*
CCN(C(=O)CSc1nnc2nc(C)cc(C)n12)c1ccccc1	11%	-1%	8	-10%	0%
Cc1nnc(SCC(=O)N2c3ccccc3Sc3ccccc32)n1N	2%[9.24 µM]	1%	4	-12%	-2%
CC(C)(C)c1ccc(S(=O)(=O)N2CCN(c3nc(-c4cccs4)nc4ccccc34)CC2)cc1	-2%	u	x	18%	-12%
O=C(CSc1nnc(-c2cccs2)n1-c1cccc(Cl)c1)c1cccc2c1OCCO2	7%	16µM*	-1	16%	u
Cc1cc(C)c(S(=O)(=O)NCc2ccncc2)c(C)c1	x	7.3µM*	14	x	7.3µM*
COc1ccccc1CN1CC[C@@]2(CCCN(C(=O)c3c(C)noc3C)C2)C1	x	-17%	x	x	-4%
CC(=O)NC1CCCc2c1cnn2-c1ccc(C(C)(C)C)cc1 (configuration not stated)	-3%	u	-4	-1%	u
CCCN1Cc2cccc(C(=O)Nc3ccc(-c4nc5ccccc5[nH]4)cc3)c2C1=O	0%	18µM*	-10	-4%	u
NNC(=O)c1cc2ccccc2[nH]1	2.1µM*	-5%	71	u	5%
Cc1ccc(C)c(CN2C(=O)c3ccccc3S(=O)c3ccc(C(=O)N(C)Cc4ccccc4)cc32)c1 (configuration not stated)	x	u	x	x	18µM*
Cc1ccc(Nc2cc(-c3ccccc3)nc3ncnn23)cc1	-10%	u	-56*	-15%	u
